Most compounds without a hit are left out; they make up all but 2.4% or so of the library.
WRN helicase inh: inhibitors of human WRN helicase. Q14191. WRN helicase unwinding, fluorescent forked duplex, kinetic. Potency, µM (highest dose often 114 µM), hits mostly inhibitors. 360,000 compounds, 0.46% hits. AID 651768; further: nearly all actives have a fitted effect of over 55% in size
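Enzyme (20 nM final) and test compound sit together 15 min at room temperature before substrate addition. Substrate is a single-forked duplex oligonucleotide (100 nM) labelled with fluorophore and quencher, with 2 mM ATP; helicase unwinding raises red fluorescence, read kinetically.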
Pol beta inh: inhibitors of human DNA polymerase beta; 340,000 compounds, 1.3% hits; AID 485314; Pol beta primer extension/strand displacement, fluorescence kinetic; P06746; Potency, µM (highest dose often 114 µM), usual class: inhibitors
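Curves were derived by four-parameter Hill fits of normalized qHTS data. The kinetic fluorescent primer-extension read was taken at 0 and 10 min after 50 nM substrate, following a 15 min room-temperature preincubation of 10 nM enzyme with compounds.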
Pol iota inh: inhibitors of human DNA polymerase iota | Q9UNA4 | Pol iota fluorescent replication assay, 10 min | Potency, µM (titrated, usually from 115 µM), actives largely listed as inhibitors | 390,000 compounds, 1% hits | AID 588590
Target sequence (Q9UNA4 whole entry, looked up): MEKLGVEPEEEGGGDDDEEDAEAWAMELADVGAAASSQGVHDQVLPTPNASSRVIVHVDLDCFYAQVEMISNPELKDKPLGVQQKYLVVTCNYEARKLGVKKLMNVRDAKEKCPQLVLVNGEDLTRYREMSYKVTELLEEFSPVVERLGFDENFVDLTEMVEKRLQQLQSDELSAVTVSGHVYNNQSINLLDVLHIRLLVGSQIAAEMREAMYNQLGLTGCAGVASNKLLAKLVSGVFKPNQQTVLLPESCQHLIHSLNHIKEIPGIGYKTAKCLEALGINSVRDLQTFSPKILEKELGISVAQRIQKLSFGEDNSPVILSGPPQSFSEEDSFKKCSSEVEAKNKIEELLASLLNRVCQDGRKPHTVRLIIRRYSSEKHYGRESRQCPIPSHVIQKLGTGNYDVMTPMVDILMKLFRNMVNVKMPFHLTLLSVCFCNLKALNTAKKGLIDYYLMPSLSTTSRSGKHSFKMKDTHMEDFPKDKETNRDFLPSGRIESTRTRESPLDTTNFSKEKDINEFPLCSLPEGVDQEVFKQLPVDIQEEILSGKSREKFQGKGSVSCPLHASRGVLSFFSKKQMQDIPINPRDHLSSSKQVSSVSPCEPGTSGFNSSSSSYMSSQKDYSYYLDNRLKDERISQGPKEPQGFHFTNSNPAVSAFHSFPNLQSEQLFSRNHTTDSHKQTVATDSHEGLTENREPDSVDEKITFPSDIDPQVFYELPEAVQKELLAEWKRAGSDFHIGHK
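Pol iota at 10 nM preincubated 15 min with compounds at room temperature; reaction started with fluorescent substrate, 50 nM final. Fluorescence read kinetically at 0 and 10 min; buffer-only wells as negative control.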
FEN1 inh: human FEN1 inhibition | P39748 | Recombinant FEN1 flap cleavage, fluorescence, 15 min | Potency, µM (top dose mostly 114 µM), most hits filed as inhibitors | 390,000 compounds, 0.35% hits; further: nearly all actives have a fitted effect of over 65% in size
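Steps: FEN1 (10 nM) dispensed; compound added by pin tool; 15 min at room temperature; substrate added to 50 nM final; reads at 0 min and 15 min; data normalized and fitted (four-parameter Hill).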
POLH inh: inhibitors of human DNA polymerase eta; Q9Y253; recombinant Pol eta, fluorescent DNA replication assay; Potency, µM (titrated, usually from 114 µM), usual class: inhibitors; 390,000 compounds, 1.2% hits; AID 588591
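Fluorescent replication assay: 50 nM final substrate added after a 15 min room-temperature compound preincubation with 10 nM enzyme. Signal taken at 0 min and again at 10 min.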
POLK inh: inhibitors of human DNA polymerase kappa. Q9UBT6. purified Pol kappa, fluorescent DNA synthesis assay, 10 min. Potency, µM (top dose mostly 107 µM), most hits filed as inhibitors. 400,000 compounds, 0.53% hits
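10 nM Pol kappa preincubated 15 min at room temperature with compounds, then reaction started with substrate at 50 nM final. Fluorescence read kinetically at 0 and 10 min; buffer-only wells served as negative control.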
Each line names hits and unclear results; the compound was inactive in the other large screens; ! = not active in a repeat. The call rests on the fitted dose curve; in most records, active means well fitted curve in the direction sought with a large enough effect; inconclusive means small, poorly fitted or top-dose-only effect, or another doubt; inactive means no such curve, though single readings can be large; an effect the other way counts as inactive or inconclusive.

CN1C(=O)C(=Cc2ccccc2Oc2ccc(Cl)c(F)c2)C(=O)N(C)C1=O	WRN helicase inh 50µM, POLH inh inconclusive
CC(C)[C@@]1(NC(=O)[C@H]2CC3c4cccc5[nH]cc(c45)C[C@H]3N(C)C2)O[C@@]2(O)C3CCCN3C(=O)[C@@H](Cc3ccccc3)N2C1=O (stereo partly specified)	none (no result: WRN helicase inh, Pol beta inh, Pol iota inh, FEN1 inh, POLH inh)
C[C@H](CCC(=O)O)[C@H]1CC[C@@H]2[C@H]3CC[C@H]4C[C@@H](O)CC[C@@]4(C)[C@H]3CC[C@]21C	none (no result: WRN helicase inh, Pol beta inh, Pol iota inh, FEN1 inh, POLH inh)
COC1C(O)C(C)O[C@H](OC2CC[C@@]3(C=O)C4CC[C@]5(C)C(C6=CC(=O)OC6)CC[C@@]5(O)C4CC[C@@H]3C2)C1O (stereo partly specified)	none (no result: WRN helicase inh, Pol beta inh, Pol iota inh, FEN1 inh, POLH inh)
COC1=C(C)C(=O)c2c(c(COC(N)=O)c3n2C[C@@H]2[C@@H]3N2C)C1=O (stereo partly specified)	Pol iota inh 56µM, POLK inh inconclusive (no result: WRN helicase inh, Pol beta inh, POLH inh)
CN(C)C1C(=O)C(C(N)=O)=C(O)C2(O)C(=O)C3=C(O)c4c(O)cccc4C(C)(O)C3CC12 (stereo unspecified)	Pol beta inh 3.2µM, Pol iota inh inconclusive, FEN1 inh inconclusive, POLK inh inconclusive
Cc1noc(C)c1NC(=O)Nc1cccc2c1O[C@H](CN(C)C(=O)NC1CCCCC1)[C@@H](C)CN([C@H](C)CO)C2=O	none (no result: Pol beta inh)
C#CCOCCOCCOCCNc1nc(N2CCN(C(=O)CCCCCCCCCCNC(=O)[C@H]([C@@H](C)CC)n3cc(CCCCN=C(N)N)nn3)CC2)nc(N2CCN(C(=O)CCCCCCCCCCNC(=O)[C@H](CO)n3cc(CCCCCN)nn3)CC2)n1	WRN helicase inh 22µM, Pol iota inh inconclusive, FEN1 inh 25µM, POLH inh 79µM (no result: Pol beta inh)
COC(=O)C1=C(c2ccc(F)cc2OCc2ccccc2)C[C@@H]2CC[C@H]1N2C(=O)NCc1ccco1	Pol iota inh inconclusive, POLH inh 45µM, POLK inh inconclusive (no result: Pol beta inh)
COc1ccc2c(c1OC)C(=O)OC2c1c(O)n(C2CCCCC2)c(=O)[nH]c1=O (stereo unspecified)	Pol iota inh 25µM
CC1CN(c2ccccc2)NC1=O (stereo unspecified)	none
O=C(O)c1ccc2c(c1)C1C(Cl)C(Sc3ccccc3[N+](=O)[O-])CC1C(c1cccc([N+](=O)[O-])c1)N2 (stereo unspecified)	WRN helicase inh inconclusive, Pol beta inh inconclusive, Pol iota inh inconclusive, FEN1 inh inconclusive, POLH inh 22µM, POLK inh 50µM
O=C(O)CCn1cc(C=C2C(=O)NC(=O)NC2=O)c(-c2ccc(Br)cc2)n1	WRN helicase inh inconclusive, Pol iota inh inconclusive
ClC1=C(Cl)C(Cl)(C2(Cl)C(Cl)=C(Cl)C(Cl)=C2Cl)C(Cl)=C1Cl	POLK inh 6.7µM (no result: WRN helicase inh, Pol beta inh, Pol iota inh, FEN1 inh, POLH inh)
Cc1ccc(N2C(=O)NC(=O)/C(=C\c3cn(CC(=O)O)c4ccccc34)C2=O)cc1	Pol iota inh 32µM, POLH inh inconclusive
CN1CCc2cc(O)cc3c2[C@H]1Cc1ccc(O)c(O)c1-3	FEN1 inh 79µM! (no result: Pol beta inh)
O=c1c2ccccc2nc(-c2ccco2)n1-c1ccc(Br)cc1	none
CCCN1CCc2cc(O)cc3c2[C@H]1Cc1ccc(O)c(O)c1-3	Pol iota inh 14µM, FEN1 inh 50µM (no result: Pol beta inh)
[O]=[Sb]([OH])([OH])[c]1ccccc1	Pol iota inh 20µM, FEN1 inh 50µM, POLK inh 25µM (no result: WRN helicase inh, Pol beta inh, POLH inh)
O=C(Cc1ccc(Cl)c(Cl)c1)N1CCCC[C@H]1CN1CCCC1	none (no result: WRN helicase inh, Pol beta inh, Pol iota inh, FEN1 inh, POLH inh)
COc1ccc(-c2cc(=O)c3cc(OCC(=O)OC(C)C)ccc3o2)cc1	none (no result: WRN helicase inh)
COC(=O)Cn1cc(/C=C2\C(=O)NC(=O)N(c3ccccc3)C2=O)c2ccccc21	Pol iota inh inconclusive, FEN1 inh inconclusive
CN(C)C1C(=O)C(C(N)=O)=C(O)[C@@]2(O)C(=O)C3=C(O)c4c(O)cccc4[C@@](C)(O)C3[C@H](O)C12 (stereo partly specified)	POLK inh 10µM (no result: WRN helicase inh, Pol beta inh, Pol iota inh, FEN1 inh, POLH inh)
O=C(O)COc1ccc(Br)cc1C(c1c(C(=O)O)[nH]c2ccccc12)c1c(C(=O)O)[nH]c2ccccc12	Pol iota inh inconclusive, FEN1 inh inconclusive, POLH inh 89µM, POLK inh inconclusive
COc1ccc(-n2c(O)c(/C=C3\C=Nc4ccc(Br)cc43)c(=O)[nH]c2=O)c(OC)c1	Pol iota inh inconclusive, FEN1 inh inconclusive, POLH inh 79µM
CN(C)[C@H]1C(=O)C(C(N)=O)=C(O)[C@]2(O)C(=O)C3=C(O)c4c(O)cccc4[C@@](C)(O)[C@H]3C[C@@H]12	none (no result: WRN helicase inh, Pol beta inh, Pol iota inh, FEN1 inh, POLH inh)
C#CCN1C(C)=C(C(=O)CCO)[C@@H](c2cccc(-n3oo3)c2)C(C(=O)OC)=C1C	none (no result: WRN helicase inh, Pol beta inh, Pol iota inh, FEN1 inh, POLH inh)
COc1ccc(-n2c(O)c(/C=C3\C=Nc4ccccc43)c(=O)[nH]c2=O)cc1	Pol iota inh inconclusive, POLH inh inconclusive
